Assay results as given in PubChem BioAssay AID2314 (National Center for Advancing Translational Sciences (NCATS), 2010).
The whole screen tested about 300,000 compounds, of which about 37,000 (12%) were called active. The entries come from a sample that favours actives as a whole. A number with no mark means an inactive call. No stated cut-off is given here; in the data, active means max response mostly above about 13% (no sharp cut-off); inactive means mostly below about 14%.

test: Cycloheximide Counterscreen for Small Molecule Inhibitors of Shiga Toxin; details: cell reporter, cycloheximide protein synthesis inhibition counterscreen; hits give high values; further: read at 38.3 µM for the half of the compounds with a filed dose; 0% is about no effect

Structure (SMILES) | max response
Cc1ccc(C(=O)NC(C)c2ccccc2)cc1Br (stereo not given) | 12.6%
COc1ccc(-c2csc(Nc3ccc(O)cc3)n2)cc1 | 58.3% (active)
Cc1ccc(N(C(=O)c2snc(C(N)=O)c2N)C(C(=O)NCC2CCCO2)c2c[nH]c3ccccc23)cc1 (stereo not given) | -1.6%
Cc1cccc(N2CCN(C(=O)CN(C)S(=O)(=O)c3ccc4c(c3)CCC(=O)N4)CC2)c1C | -5.43%
CCN(CC(=O)NCc1ccco1)S(=O)(=O)c1ccc(F)cc1 | -3.33%
CN(C(=O)COC(=O)c1nc(Cl)ccc1Cl)C1CCS(=O)(=O)C1 (stereo not given) | -1.17%
O=C(Nc1cccc(-c2cccc(Cl)c2)c1)C1CCN(C2CCC2)CC1 | -5.18%
COc1cc2ccccc2cc1C(=O)Nc1ccccc1C | 29.7% (active)
CCCCCC(O)(CCN1CCCCC1)c1ccccc1 (stereo not given) | -2.5%
c1ccc(NCc2cccc3ccccc23)nc1 | 9.29%
C/C(=N\OCC(=O)Nc1ccc(Br)cc1)c1cccs1 | 7.82%
COc1ccc(CNC(=O)CN(C(=O)c2csnn2)c2cnc3ccccc3c2)cc1 | -1.99%
COc1cc(OC)c(C(=O)NC2CCCCCC2)cc1OC | -2.09%
CC1CCN(CC(=O)Nc2nccs2)CC1 | -2.21%
CCc1cc2c(=O)c(-c3ccc(F)cc3)c(C(F)(F)F)oc2cc1OCC(=O)O | -0.895%
CC(C)C[C@H](NC(=O)N1CC(=O)Nc2ccccc21)C(=O)N[C@H](Cc1ccccc1)C(=O)O | -1.39%
O=CN1CCN(C(=O)c2ccc3c(c2)OCO3)CC1 | 16.1%
CC1CC(C)CN(CCCNC(=O)Cn2ncc3c([nH]c4ccccc43)c2=O)C1 (stereo not given) | -2.29%
COc1ccc(S(=O)(=O)NC(C)C(=O)N2CCCCCC2)cc1 (stereo not given) | -0.827%
CN1CCN(c2ccc(NC(=O)c3ccccc3)cc2)CC1 | 30.4% (active)
NC(=O)c1ccc(NC(=O)COC(=O)c2ccc([N+](=O)[O-])cc2)cc1 | 0.779%
CC(C)(C)c1ccc(NC(=O)COC(=O)CCc2nc3ccccc3c(=O)[nH]2)cc1 | 14.2% (active)
Cc1ccc(S(=O)(=O)NC(=O)c2cccc(C)c2)cc1 | 13.6%
CC1CCC(NC(=O)C2c3ccccc3C(=O)N2Cc2ccc3c(c2)OCO3)CC1 (stereo not given) | -1.18%
Cc1cccc(OCC(O)CN2CCN(S(=O)(=O)c3ccc(C)cc3C)CC2)c1 (stereo not given) | 6.97%

Structure (SMILES) | max response
Cc1ccc(C)c(OCc2cc(C(=O)N3CCN(c4cnccn4)CC3)no2)c1 | 19.7%
FC(F)(F)c1cccc(-c2cc3ccccc3nc2N2CCCC2)c1 | 3.78%
CN(C)c1ccc(CNC(=O)CN2C(=O)COc3ccc(S(=O)(=O)N4CCCC4)cc32)cc1 | 9.54%
O=C(Nc1cccc(Cl)c1N1CCOCC1)c1ccc2c(c1)OCCO2 | 19.9%
CC1(C)NC(=O)N(CCCCSc2ccc(Cl)cc2)C1=O | 6.3%
COC(=O)c1c(NC(=O)CN2C(=O)NC(CCc3ccccc3)C2=O)sc2c1CCCCC2 (stereo not given) | -2.51%
CCOc1ccccc1C(=O)NC1CC2CCCC(C1)N2Cc1ccccc1 (stereo not given) | -3.26%
CN1CCN(C(=O)/C(=C\c2cccs2)NC(=O)c2cccs2)CC1 | 8.48%
C=CCn1c(=S)[nH]c2scc(-c3ccco3)c2c1=O | -1.66%
COc1ccc(-n2nc(C(=O)NCC(=O)N3CCCCCC3)c3ccccc3c2=O)cc1Cl | 1.06%
CCOC(=O)c1cnc(SCc2nc(N)nc(Nc3ccc(OC)cc3)n2)nc1N | 19.8%
Cc1cc(C)cc(N(CC(=O)N2CC=C(c3ccccc3)CC2)S(=O)(=O)c2c(C)noc2C)c1 | 8.05%
CCOC(=O)c1ccc(-c2ccc(C(=O)Nc3cccnc3)o2)cc1 | 32.1% (active)
COc1ccc(Cl)cc1NC(=O)c1cccc(N2C(=O)C3CC=CCC3C2=O)c1 (stereo not given) | -2.41%
CC1(C)C(C=C(Cl)Cl)C1C(=O)NC(O)C(=O)c1ccccc1 (stereo not given) | -3.63%
COc1ccc(C2(CNC(=O)C(c3ccccc3)c3ccccc3)CCOCC2)cc1OC | 4.44%
O=C(c1cccc([N+](=O)[O-])c1)N1CCN(C(=O)c2ccco2)CC1 | -0.729%
O=C1/C(=C/c2cccs2)CCc2ccccc21 | 62.8% (active)
CC(C)c1ccc(/C=C/C(=O)NNC(=O)c2cccnc2)cc1 | 10.9%
CC(=O)Nc1ccc(S(=O)(=O)Nc2nc(-c3ccc(C(C)(C)C)cc3)cs2)cc1 | -0.918%
CCc1nc(SCC(=O)Nc2ccccc2OC)n[nH]1 | -2%
COc1cc(OC)cc(C(=O)Nc2ccc(S(=O)(=O)Nc3cc(C)on3)cc2)c1 | -4.87%
CCOC(=O)N1CCN(C(=O)c2ccc3c(=O)n(CCc4ccc(OC)c(OC)c4)c(=O)[nH]c3c2)CC1 | 2.53%
COCCCNC(=S)NC(=O)c1ccc([N+](=O)[O-])cc1 | 27.5% (active)
c1ccc(Nc2nc(-c3ccncc3)cs2)nc1 | 36.4% (active)

Structure (SMILES) | max response
C(=N/Nc1cc(N2CCOCC2)nc(N2CCOCC2)n1)/c1ccccc1 | -4.51%
CCOC(=O)C1=C(O)CSC1=Nc1cccc(Cl)c1 | -2.53%
COc1cccc(C(=O)Nc2nc3ccc(S(C)(=O)=O)cc3s2)c1 | 33.2% (active)
O=C(NCc1ccc(F)cc1)C1CCN(C(=O)Nc2ccc(F)cc2)CC1 | -0.971%
COc1cc(OC)cc(C(=O)Nc2ccc(-c3nc4ccccc4o3)c(O)c2)c1 | 24.8% (active)
CCn1c(=S)sc2c(=O)n(CC(=O)Nc3ccc(OC)cc3)c(C)nc21 | -0.488%
O=C(CCNS(=O)(=O)c1cccs1)N1CCN(c2ccc(F)cc2)CC1 | -5.58%
Cc1cccnc1CCNC(=O)C1CCC(=O)N(Cc2cccc(F)c2)C1 (stereo not given) | -2.2%
c1ccc2c(c1)CSc1sccc1C2=C1CCNCC1 | -3.55%
CC(C)OC(=O)c1sc2nc3c(cc2c1N)C(=O)CCC3 | 19.5% (active)
Cc1cccc(C)c1NC(=O)COC(=O)c1ccccc1O | -0.421%
COc1cc(C(=O)N2CCN(C)CC2)cc(OC)c1OC | -1.54%
CC(Cc1cccs1)N(Cc1ccc(Cl)cc1)C(=O)c1ccncc1 (stereo not given) | -4.21%
CCNC(=O)CCc1nc(-c2ccc(C(C)(C)C)cc2)no1 | 34.3% (active)
NNC(=O)c1nnn(-c2nonc2N)c1CN1CCCC1 | -0.43%
COc1ccc(Nc2ncnc3sc(C)cc23)cc1 | 41% (active)
OC1CCCN(c2ncnc3c2nnn3Cc2c(F)cccc2Cl)C1 (stereo not given) | 7.82%
NS(=O)(=O)c1cc(C(=O)NCCOc2ccccc2)c(Cl)cc1Cl | -1.96%
FC(F)Oc1ccc(NC(=S)NCc2ccco2)cc1Cl | 11.2%
CCO[C@H]1OC(C(=O)N2CCCCCCC2)=C[C@@H](c2ccc(C(F)(F)F)cc2)[C@@H]1CCCO | -3.3%
CCOC(=O)c1cc2c(=O)[nH]c(C(Cl)(Cl)Cl)nc2o1 | 7.51%
O=c1c2ccccc2nc(/C=C/c2ccco2)n1-c1ccccc1O | 24.2% (active)
COc1cccc(-c2cc3nc4c(c(N5CCC6(CC5)OCCO6)n3n2)CCCC4)c1 | 24.2% (active)
Cc1cccc(N2CCN(C(=O)c3cnn4c(C(F)F)cc(-c5ccccc5)nc34)CC2)c1C | -1.97%
CCN(CC(=O)Nc1ccc2c(c1)OCO2)S(=O)(=O)c1ccccc1 | -0.651%

Structure (SMILES) | max response
CN(C)CCCSc1ccccc1NC(=O)/C=C/c1ccccc1 | 5.31%
CC1(C)CC2CC(C)(CN2c2ncnc3ccc(Br)cc23)C1 (stereo not given) | -0.269%
O=S(=O)(N/N=C\c1cccn1-c1ccccc1)c1ccc2ccccc2c1 | -3.05%
CC(=O)Oc1ccccc1C1=NN(C(C)=O)C(c2ccccc2)C1 (stereo not given) | 9.57%
C=CCn1c(CCNC(=O)c2cccs2)n[nH]c1=S | 2.82%
CCCN1C2=C(C(=O)CCC2)C(c2ccc(O)c(Br)c2)C2=C1CCCC2=O | -1.08%
Cc1nn(CC(=O)NCCc2ccccc2)c(=O)c2cc3occc3n12 | -3.95%
O=C(Cn1ncc2c3ccccc3n(Cc3ccccc3)c2c1=O)NCCCN1CCOCC1 | 6.16%
CN(CC(=O)Nc1c(Cl)cccc1Cl)C(=O)CNC(=O)C1CCCCC1 | 5.73%
CC(NC(=O)c1cc(-c2ccccc2)on1)c1ccccc1 (stereo not given) | 3.69%
O=C(c1ccccc1)C(Cn1cncn1)C(Sc1ccccc1)c1ccccc1 (stereo not given) | -6.69%
CN(C)C(=O)c1nc2ccc(Cl)cn2c1CNCc1cccc(OC(F)(F)F)c1 | 0.689%
Cc1c(-c2ccccc2)cn2c1-c1ccc(C)n1CC2 | -3.8%
CCOC(=O)c1ccc(NC2Nc3cc(C)nn3S2)cc1 (stereo not given) | 5.82%
Cc1cc(Oc2ccccc2)nc(N2CCOCC2)n1 | 11.6%
COc1cccc(/C=C/c2ccc3ccccc3n2)c1OC(C)=O | 28.2% (active)
Cc1c(CC(=O)NCCCCCC(=O)O)c(=O)oc2cc3occ(-c4ccccc4)c3cc12 | -1.63%
Cn1cc(C(=O)NCc2ccccc2F)cn1 | -3.82%
Cc1nn(C)cc1/C=C1\CCC/C(=C\c2cn(C)nc2C)C1=O | 18.2% (active)
Cc1cnc(C(=O)OCC(=O)N2CCc3ccccc32)cn1 | 9.5%
COc1cccc(CNC(=O)Cn2c(=O)oc3cc(S(=O)(=O)N4CCCCC4)ccc32)c1 | 9.69%
O=C1CCCN1CCCNC(=S)Nc1ccc(F)c(Cl)c1 | 11.5%
COC(=O)c1cn(CC(=O)NCc2cccs2)c2ccccc12 | 68.2% (active)
CN(C)c1nc(=Nc2cccc(Cl)c2)ss1 | 24.1% (active)
Cn1c(=O)[nH]c(=O)c2c1nc(Br)n2CCCCSc1nc2ccccc2o1 | -4.25%
